PubChem BioAssay (NCI)
The panel holds about 83,000 compounds, 20% with a hit somewhere; the sample as a whole holds those more often.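 In brief: 96-well plates, 48 h treatment, single concentration, percent growth endpoint.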 A number with no mark means an inactive call. Active and inactive are the calls of the source. Rule for the calls: active = growth percent below 10; inactive = the rest.

Experiments:
Assay in all cases: NCI-60 one-dose screen, 48 h (100 = growth as untreated, 0 = no growth, -100 = all killed)
Conditions in all cases: 10 µM unless noted
[1] = test system: HCT-15 colon
[2] = test system: HT29 colon
[3] = test system: SNB-75 CNS
[4] = test system: SNB-19 CNS
[5] = test system: U251 CNS
[6] = test system: PC-3 prostate
[7] = test system: SK-MEL-5 melanoma
[8] = test system: UACC-62 melanoma
[9] = test system: LOX IMVI melanoma
[10] = test system: SK-MEL-28 melanoma

`COc1cc(/C=C\C(C)=N\Nc2ccccc2)ccc1O` was tested, and the growth [1] was 75.4%, the growth [2] was 108% and the growth [3] was 98.7%. The growth [4] was 103%, the growth [5] was 90.5% and the growth [6] was 67.2%. The growth [7] was 95%, the growth [8] was 69.8% and the growth [9] was 73.1%. For the same compound, the growth [10] was 120%.
Work on `O=C(Oc1ccccc1)C(Br)C(Br)c1ccccc1` (stereo not given) yielded a growth [1] of 95.4%, a growth [2] of 54.5% and a growth [3] of 110%. For the same compound, the growth [4] was 104%, the growth [5] was 75.7% and the growth [6] was 55.4%. The growth [7] was 106%, the growth [8] was 101% and the growth [9] was 82.2%. For the same compound, the growth [10] was 111%.
In the case of `COc1ccc(CNC(=O)c2c(C)n([O-])c3cc(F)c(F)cc3[n+]2=O)cc1`, the growth [1] is reported as 36.8%, the growth [2] is reported as 93% and the growth [3] is reported as 93%. For the same compound, the growth [4] was 93.9%, the growth [5] was 94.9% and the growth [6] was 94%. The growth [7] was 97.5%, the growth [8] was 87.7% and the growth [9] was 57.1%. For the same compound, the growth [10] was 93.7%.
Compound `CCOC(=O)C(Br)=P(c1ccccc1)(c1ccccc1)c1ccccc1` has a growth [1] of 102%, a growth [2] of 106% and a growth [3] of 118%. The growth [4] was 114%, the growth [5] was 87.7% and the growth [6] was 99.9%. For the same compound, the growth [7] was 87.6%, the growth [8] was 92.8% and the growth [9] was 101%. The growth [10] was 107%.
`O=C(O)CCNS(=O)(=O)c1ccc(-c2ccccc2)cc1` was tested, and the growth [1] was 99.2%, the growth [2] was 110% and the growth [3] was 90.6%. It also gave a growth [4] of 102%, a growth [5] of 94.5% and a growth [6] of 89.6%. The growth [7] was 97.9%, the growth [8] was 96.7% and the growth [9] was 92.1%. For the same compound, the growth [10] was 94.3%.
For `COc1cc(-c2n[nH]nc2-c2ccccn2)cc(OC)c1OC`, the growth [1] was 76.8%, the growth [2] was 112% and the growth [3] was 88.1%. The growth [4] was 94.8%, the growth [5] was 106% and the growth [6] was 82.1%. It also gave a growth [7] of 102%, a growth [8] of 87.3% and a growth [9] of 98.5%. For the same compound, the growth [10] was 120%.
In the case of `COc1cc(C(=O)/C=C/c2cccc(Nc3ccnc4cc(Cl)ccc34)c2)cc(OC)c1OC`, the growth [1] is reported as -32.1% (active), the growth [2] is reported as -90% (active) and the growth [3] is reported as 16.4%. The growth [4] was 20.3%, the growth [5] was -90.9% (active) and the growth [6] was -12.7% (active). For the same compound, the growth [7] was -45.5% (active), the growth [8] was 22.5% and the growth [9] was -85.8% (active). For the same compound, the growth [10] was -39.2% (active).
Work on `Nc1nc(NC2CC2)c2ncn(C3C=CC(CO)C3)c2n1` (stereo not given) yielded a growth [1] of 107%, a growth [2] of 101% and a growth [3] of 117%. The growth [4] was 112%, the growth [5] was 102% and the growth [6] was 119%. For the same compound, the growth [7] was 91.6%, the growth [8] was 83.6% and the growth [9] was 103%. It also gave a growth [10] of 118%.
For `c1ccc(CN=C(NCc2ccccc2)NCc2ccccc2)cc1`, the growth [1] was 79.7%, the growth [2] was 62.6% and the growth [3] was 59.3%. For the same compound, the growth [4] was 68.1%, the growth [5] was 51.9% and the growth [6] was 24.9%. For the same compound, the growth [7] was 35%, the growth [8] was 63.8% and the growth [9] was 59.8%. For the same compound, the growth [10] was 98.8%.
`Cc1ccc(/C=C/C(=O)c2ccc(F)cc2)s1` was tested, and the growth [1] was 67.3%, the growth [2] was 43.5% and the growth [3] was 90.9%. For the same compound, the growth [4] was 88%, the growth [5] was 51.6% and the growth [6] was 63.8%. The growth [7] was 90.6%, the growth [8] was 72.7% and the growth [9] was 58.3%. It also gave a growth [10] of 105%.
`C[C@]12CCC(=O)C=C1CCC1C2[C@@H](O)C[C@@]2(C)C1CC[C@]2(O)C(=O)COC(=O)CCC(=O)O` (stereo not given in full) showed a growth [1] of 112%, a growth [2] of 107% and a growth [3] of 123%. It also gave a growth [4] of 104%, a growth [5] of 105% and a growth [6] of 93.2%. For the same compound, the growth [7] was 98.6%, the growth [8] was 106% and the growth [9] was 98.5%. For the same compound, the growth [10] was 108%.
For `CCNCCCn1c2c(c3ccc(F)cc3c1=O)C(=O)c1cc(OC)cnc1-2`, the growth [1] was 2.25% (active), the growth [2] was -14.9% (active) and the growth [3] was -18.2% (active). For the same compound, the growth [4] was 12.1%, the growth [5] was -25.8% (active) and the growth [6] was -3.56% (active). For the same compound, the growth [7] was -99.1% (active), the growth [8] was -34.5% (active) and the growth [9] was -64.9% (active). For the same compound, the growth [10] was 8.91% (active).
Compound `OC(c1ccccc1)C(NCc1ccccc1)c1ccccc1` (stereo not given) has a growth [1] of 108%, a growth [2] of 103% and a growth [3] of 91%. The growth [4] was 87.8%, the growth [5] was 102% and the growth [6] was 79.9%. The growth [7] was 108%, the growth [8] was 90.3% and the growth [9] was 85.5%. The growth [10] was 101%.
